Out of some 5,500 compounds screened, about 2,000 (36%) were called active. Inconclusive results (about 18%) are left out. No stated cut-off is given here; in the data, active means normalized growth mostly below about 0.91 (no sharp cut-off); inconclusive means no clear call, values can overlap the other calls; inactive means mostly above about 0.92. The list shows a part of the results.
Test: chemical genetic growth profiling, strain panel (AID 1159580);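 further: tested at 20 µM; growth read once vehicle control cultures reached saturation at 30 °C; 1 = growth at the plate median or of vehicle wells; lower values mean less growth of the strain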
Settings: S. cerevisiae deletion strains, growth OD

Measured: normalized growth

CCOC(=O)CNc1ccc(Cl)c(Cl)c1
inactive: locus YAL013W, strain DEP1, active compounds read low 0.949 | locus YBR229C, strain ROT2, active compounds read low 0.969 | locus YCL061C, strain MRC1, active compounds read low 0.977 | locus YDL101C, strain DUN1, active compounds read low 0.974 | locus YDR150W, strain NUM1, active compounds read low 0.967 | locus YEL061C, strain CIN8, active compounds read low 0.986 | locus YGR078C, strain PAC10, active compounds read low 0.958 | locus YGR229C, strain SMI1, active compounds read low 0.998 | locus YHR030C, strain SLT2, active compounds read low 0.746 | locus YHR087W, strain rtc3, active compounds read low 0.978 | locus YJL187C, strain SWE1, active compounds read low 0.973 | locus YJR043C, strain POL32, active compounds read low 0.974 | locus YJR075W, strain HOC1, active compounds read low 0.927 | locus YLR039C, strain RIC1, active compounds read low 0.971 | locus YLR058C, strain SHM2 (second series), active compounds read low 0.97 | locus YLR085C, strain ARP6, active compounds read low 0.876 | locus YLR262C, strain YPT6, active compounds read low 0.975 | locus YML094W, strain GIM5, active compounds read low 0.973 | locus YMR219W, strain ESC1, active compounds read low 0.974 | locus YMR263W, strain SAP30, active compounds read low 0.946 | locus YMR307W, strain GAS1, active compounds read low 0.986 | locus YNL153C, strain GIM3, active compounds read low 0.962 | locus YNL298W, strain CLA4 (second series), active compounds read low 0.931 | locus YNL322C, strain KRE1, active compounds read low 0.971 | locus YNR030W, strain Alg12, active compounds read low 0.995 | locus YPL055C, strain LGE1, active compounds read low 0.87 | locus YPL241C, strain CIN2, active compounds read low 1 | locus YPR135W, strain CTF4, active compounds read low 0.906

Reference: PubChem BioAssay AID1159580 (chemical genetic matrix, 2015)
